Reference: PubChem BioAssay (EPA / NIEHS)
Records with an inconclusive call do not appear. The source made the active and inactive calls. Rule for the calls, unless noted: active = hit-call score of the fitted dose curve at least 0.9, where 1 is the maximum; inactive = score below 0.9.

Key:
[1] = ACEA_ER_80hr: ACEA Biosciences xCELLigence Real-Time Cell Analysis on Estrogen Receptor Agonism for Proliferation (AID 2282667; active = hit-call score of the fitted dose curve at least 0.9, where 1 is the maximum); details: T47D proliferation, impedance (xCELLigence), 80 h
Procedure, shortened: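 Cell-growth kinetics were measured by impedance in T47D cells treated continuously with compound (top 100 uM final, 1:4 steps, 8 points). Activity at 80 h was scored as signal gain over the DMSO baseline.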

[2] = ATG_CRE_CIS: Attagene CIS-FACTORIAL HepG2 Assay for human cAMP Responsive Element (CRE) binding protein 3 (AID 2282926); details: HepG2 CRE cis-reporter, Attagene multiplexed mRNA; actives raise or lower the signal
Procedure, shortened: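 Cells carrying cis-regulated reporter constructs respond through their own endogenous factors. After 24 h treatment, RNA is reverse-transcribed, amplified, labelled and sized by capillary electrophoresis; up- and down-regulation are both scored against vehicle.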

[3] = molecular target: CCAAT/enhancer-binding protein beta (Homo sapiens) (UniProt P17676); experiment: ATG_C_EBP_CIS: Attagene CIS-FACTORIAL HepG2 Assay for human CCAAT/Enhancer Binding Protein (C/EBP) beta (AID 2282927); details: HepG2 Attagene cis-factorial transcription factor reporter; actives raise or lower the signal
Chain of CCAAT/enhancer-binding protein beta (Homo sapiens) (P17676 whole entry, looked up): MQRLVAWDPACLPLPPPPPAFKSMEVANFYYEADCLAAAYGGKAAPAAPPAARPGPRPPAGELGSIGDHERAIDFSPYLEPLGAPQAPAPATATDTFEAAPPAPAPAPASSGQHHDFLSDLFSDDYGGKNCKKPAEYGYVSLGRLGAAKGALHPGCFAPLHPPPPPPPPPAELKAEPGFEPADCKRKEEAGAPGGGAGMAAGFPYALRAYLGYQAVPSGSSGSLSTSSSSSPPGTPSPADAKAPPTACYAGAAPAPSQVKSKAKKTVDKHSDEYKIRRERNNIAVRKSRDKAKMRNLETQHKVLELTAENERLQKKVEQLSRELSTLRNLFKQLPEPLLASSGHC
Procedure, shortened: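 Transiently transfected HepG2 (MRTU library, endogenous TF-driven promoters); 24 h dosing; total RNA → oligo(dT) RT → PCR → 6-FAM primer extension → HpaI digest → CE; fit bidirectionally vs DMSO.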

[4] = ATG_CMV_CIS: Attagene CIS-FACTORIAL HepG2 Assay for human CMV (Internal Marker) (AID 2282928); details: HepG2 CMV promoter reporter, transcription factor profiling; actives raise or lower the signal;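 note: endpoint acts as a background internal control marker rather than a target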
Procedure, shortened: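 Bidirectional fits against DMSO are applied to reporter mRNA, read by RT-PCR with capillary electrophoresis, from HepG2 cells exposed 24 h. The endpoint serves as an internal CMV background marker within the cis-factorial reporter panel.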

[5] = molecular target: Aryl hydrocarbon receptor (Homo sapiens) (UniProt P35869); experiment: ATG_Ahr_CIS: Attagene CIS-FACTORIAL HepG2 Assay for human Aryl Hydrocarbon Receptor (Ahr) (AID 2282930); details: HepG2 AhR cis-factorial reporter transcription; actives raise or lower the signal
Chain of Aryl hydrocarbon receptor (Homo sapiens) (P35869 whole entry, looked up): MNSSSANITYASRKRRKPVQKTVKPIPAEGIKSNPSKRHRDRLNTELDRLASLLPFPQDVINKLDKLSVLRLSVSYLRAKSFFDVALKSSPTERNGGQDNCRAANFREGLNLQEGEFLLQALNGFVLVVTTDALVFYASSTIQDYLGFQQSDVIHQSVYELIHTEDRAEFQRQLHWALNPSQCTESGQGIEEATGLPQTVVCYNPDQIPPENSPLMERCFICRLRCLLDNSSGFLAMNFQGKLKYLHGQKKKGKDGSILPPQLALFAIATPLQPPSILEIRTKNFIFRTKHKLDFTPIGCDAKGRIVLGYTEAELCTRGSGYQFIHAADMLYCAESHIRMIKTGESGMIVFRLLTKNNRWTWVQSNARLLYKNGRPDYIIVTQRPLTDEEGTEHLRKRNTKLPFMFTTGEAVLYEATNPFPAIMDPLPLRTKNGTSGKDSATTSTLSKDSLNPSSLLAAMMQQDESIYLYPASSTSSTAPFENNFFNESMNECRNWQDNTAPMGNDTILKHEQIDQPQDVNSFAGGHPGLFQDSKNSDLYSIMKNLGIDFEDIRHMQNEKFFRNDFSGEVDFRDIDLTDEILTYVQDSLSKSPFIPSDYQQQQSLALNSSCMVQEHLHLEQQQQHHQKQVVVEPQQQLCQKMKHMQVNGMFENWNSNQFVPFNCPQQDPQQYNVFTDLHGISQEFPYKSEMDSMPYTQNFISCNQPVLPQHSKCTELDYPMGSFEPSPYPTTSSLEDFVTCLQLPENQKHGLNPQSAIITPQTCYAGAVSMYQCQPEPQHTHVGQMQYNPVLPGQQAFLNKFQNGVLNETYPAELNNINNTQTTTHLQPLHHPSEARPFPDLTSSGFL
Procedure, shortened: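 Read-out: reporter mRNA quantified by RT-PCR with fluorescent primer extension and capillary electrophoresis. Human HepG2 liver cells carried transfected cis-promoter reporter units and were exposed to chemical for 24 h; gain or loss fitted relative to DMSO.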

[6] = ATG_AP_1_CIS: Attagene CIS-FACTORIAL HepG2 Assay for human Activator Protein 1 (AP-1) (AID 2282931); details: HepG2 Attagene cis-factorial AP-1 reporter mRNA; actives raise or lower the signal
Procedure, shortened: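 Fluorescence of labelled PCR fragments separated by capillary electrophoresis gives reporter mRNA levels. HepG2 with transfected cis-regulated reporter units, 24 h exposure; DMSO serves as baseline for bidirectional curve fits.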

[7] = ATG_AP_2_CIS: Attagene CIS-FACTORIAL HepG2 Assay for human Activator Protein 2 (AP-2) (AID 2282932); details: HepG2 AP-2 cis-reporter, Attagene transcription factor profiling; actives raise or lower the signal
Procedure, shortened: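 Read-out: fluorescent reporter mRNA via RT-PCR and capillary electrophoresis, 24 h post-dose in transiently transfected HepG2. Endogenous factors drive cis-promoter reporters; gain or loss of signal fitted bidirectionally against DMSO.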

[8] = ATG_BRE_CIS: Attagene CIS-FACTORIAL HepG2 Assay for human Bone Morphogenetic Protein (BMP) Response Element (BRE) (AID 2282933); details: HepG2 BMP response element reporter, Attagene transcription factor profiling; actives raise or lower the signal
Procedure, shortened: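 Fluorescence-labelled reporter cDNA fragments, separated by capillary electrophoresis, gave the signal for this component of a 52-readout multiplex. HepG2 cells were transfected, exposed to chemicals for 24 h, and compared with DMSO using bidirectional fitting.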

[9] = molecular target: Retinoic acid receptor alpha (Homo sapiens) (UniProt P10276); experiment: ATG_DR5_RAR_CIS: Attagene CIS-FACTORIAL HepG2 Assay for human Retinoic Acid Receptor Alpha (RARE), DR5 submotif (AID 2282934); details: HepG2 Attagene cis-factorial RARE DR5 reporter, mRNA; actives raise or lower the signal
Chain of Retinoic acid receptor alpha (Homo sapiens) (P10276 whole entry, looked up): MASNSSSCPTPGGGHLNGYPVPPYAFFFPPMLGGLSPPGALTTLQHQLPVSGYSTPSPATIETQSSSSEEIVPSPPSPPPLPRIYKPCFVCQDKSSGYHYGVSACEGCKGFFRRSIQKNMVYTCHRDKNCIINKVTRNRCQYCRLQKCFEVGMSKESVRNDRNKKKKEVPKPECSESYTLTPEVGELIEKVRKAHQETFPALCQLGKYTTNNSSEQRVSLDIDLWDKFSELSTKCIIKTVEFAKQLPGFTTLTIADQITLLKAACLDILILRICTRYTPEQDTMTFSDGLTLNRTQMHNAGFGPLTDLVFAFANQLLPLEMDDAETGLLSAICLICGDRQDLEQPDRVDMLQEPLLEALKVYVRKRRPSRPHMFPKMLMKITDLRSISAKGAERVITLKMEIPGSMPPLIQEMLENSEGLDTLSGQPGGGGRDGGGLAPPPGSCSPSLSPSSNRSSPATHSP
Procedure, shortened: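 Read-out: DR5-driven reporter transcript measured by RT-PCR, 6-FAM primer extension, HpaI digest and capillary electrophoresis. Human HepG2 liver cells carry transiently transfected cis-element reporter constructs; dosing lasts 24 h. Gain or loss of signal fitted against DMSO baseline.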

[10] = molecular target: Transcription factor E2F1 (Homo sapiens) (UniProt Q01094); experiment: ATG_E2F_CIS: Attagene CIS-FACTORIAL HepG2 Assay for human E2F Transcription Factor 1 (AID 2282935); details: HepG2 Attagene cis-reporter, E2F reporter RNA transcripts; actives raise or lower the signal
Chain of Transcription factor E2F1 (Homo sapiens) (Q01094 whole entry, looked up): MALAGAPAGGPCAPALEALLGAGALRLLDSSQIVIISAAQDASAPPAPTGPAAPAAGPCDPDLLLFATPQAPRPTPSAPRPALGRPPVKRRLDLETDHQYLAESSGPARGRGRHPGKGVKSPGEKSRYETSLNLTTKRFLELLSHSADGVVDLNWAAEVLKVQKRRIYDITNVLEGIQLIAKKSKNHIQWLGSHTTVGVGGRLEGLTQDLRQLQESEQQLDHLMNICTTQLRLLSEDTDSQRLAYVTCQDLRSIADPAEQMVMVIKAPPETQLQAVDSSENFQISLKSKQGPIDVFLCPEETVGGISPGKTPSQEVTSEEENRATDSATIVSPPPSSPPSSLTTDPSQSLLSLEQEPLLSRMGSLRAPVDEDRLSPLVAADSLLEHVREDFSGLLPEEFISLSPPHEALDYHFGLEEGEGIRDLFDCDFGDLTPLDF
Procedure, shortened: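 Transient MRTU transfection of HepG2; 24 h compound exposure; RNA → oligo(dT) RT → PCR → FAM label → HpaI cut → CE fluorescence. Gain/loss of signal fit against DMSO.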

[11] = ATG_E_Box_CIS: Attagene CIS-FACTORIAL HepG2 Assay for human Enhancer Box (E-box) (AID 2282936); details: HepG2 E-box cis-reporter transcription, actives raise or lower the signal
Procedure, shortened: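 Transiently transfected HepG2, endogenous TF-driven reporters, 24 h dosing. Readout: RT-PCR plus capillary electrophoresis of fluorescent reporter fragments. Gain or loss of signal fitted bidirectionally against DMSO baseline.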

[12] = ATG_M_61_CIS: Attagene CIS-FACTORIAL HepG2 Assay for M61 Transcription Factor (Internal Marker) (AID 2282937); details: HepG2 Attagene CIS-FACTORIAL M61 internal marker reporter; actives raise or lower the signal
Procedure, shortened: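 This endpoint serves as an internal background control within a multiplexed HepG2 cis-reporter panel. Cells are exposed for 24 h; reporter mRNA is amplified, fluorescently labelled and sized by capillary electrophoresis, with DMSO as negative control.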

[13] = ATG_EGR_CIS: Attagene CIS-FACTORIAL HepG2 Assay for human Early Growth Response 1 (EGR1) (AID 2282938); details: HepG2 Attagene CIS-FACTORIAL EGR reporter mRNA; actives raise or lower the signal
Procedure, shortened: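 HepG2, transient MRTU transfection (cis promoters), 24 h compound. RNA → RT (oligo-dT) → PCR → 6-FAM labelling → HpaI cut → CE fluorescence. Bidirectional fit, DMSO baseline.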

[14] = ATG_M_19_CIS: Attagene CIS-FACTORIAL HepG2 Assay for M19 Transcription Factor (Internal Marker) (AID 2282939); details: HepG2 Attagene CIS-FACTORIAL M19 internal marker reporter; actives raise or lower the signal
Procedure, shortened: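 HepG2, MRTU transient transfection, 24 h dosing. Total RNA → RT-PCR → 6-FAM primer extension → HpaI digest → CE fluorescence. Bidirectional curve fit, DMSO negative control.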

[15] = ATG_ERE_CIS: Attagene CIS-FACTORIAL HepG2 Assay for Estrogen Response Element (ERE) (AID 2282940); details: HepG2 ERE cis-reporter, Attagene RNA transcript; actives raise or lower the signal
Procedure, shortened: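 After a 24 h chemical treatment, RNA from reporter-transfected HepG2 cells is reverse-transcribed, PCR-amplified and fluorescently labelled. Fragments separated by capillary electrophoresis give reporter signal; DMSO serves as negative control.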

[16] = ATG_Ets_CIS: Attagene CIS-FACTORIAL HepG2 Assay for human Erythroblast Transformation Specific (ETS) (AID 2282941); details: HepG2 ETS cis-reporter transcription, actives raise or lower the signal
Procedure, shortened: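 Endogenous transcription factor activity read as reporter mRNA via RT-PCR and capillary electrophoresis, with gain or loss fitted bidirectionally against DMSO. Human HepG2 liver cells, transiently transfected CIS reporter constructs, 24 h exposure.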

[17] = molecular target: Hepatocyte nuclear factor 3-beta (Homo sapiens) (UniProt Q9Y261); experiment: ATG_FoxA2_CIS: Attagene CIS-FACTORIAL HepG2 Assay for human Forkhead box A2 (FOXA2) (AID 2282942); details: HepG2 cis-reporter transcription factor activity, 24 h; actives raise or lower the signal
Chain of Hepatocyte nuclear factor 3-beta (Homo sapiens) (Q9Y261 whole entry, looked up): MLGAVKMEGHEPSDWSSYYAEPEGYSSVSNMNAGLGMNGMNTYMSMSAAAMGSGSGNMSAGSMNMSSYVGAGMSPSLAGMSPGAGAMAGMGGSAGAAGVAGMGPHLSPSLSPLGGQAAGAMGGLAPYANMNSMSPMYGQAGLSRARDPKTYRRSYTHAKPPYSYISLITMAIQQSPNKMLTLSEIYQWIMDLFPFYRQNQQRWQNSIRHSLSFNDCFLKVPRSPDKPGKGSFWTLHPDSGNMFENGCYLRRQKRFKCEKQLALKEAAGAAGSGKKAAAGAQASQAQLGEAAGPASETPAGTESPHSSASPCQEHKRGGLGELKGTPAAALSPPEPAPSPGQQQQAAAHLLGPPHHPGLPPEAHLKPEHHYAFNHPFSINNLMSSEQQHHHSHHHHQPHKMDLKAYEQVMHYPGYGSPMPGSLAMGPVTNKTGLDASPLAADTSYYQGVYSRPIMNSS
Procedure, shortened: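 Cells: HepG2, transient multiplex reporter transfection. Exposure 24 h. Detection: reporter-specific RT-PCR, fluorescent labelling, restriction digest, capillary electrophoresis. Analysis: bidirectional curve fit, DMSO as negative control.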

[18] = ATG_FoxO_CIS: Attagene CIS-FACTORIAL HepG2 Assay for human Forkhead box O (FoxO) (AID 2282943); details: HepG2 Attagene cis-reporter, FoxO element, mRNA; actives raise or lower the signal
Procedure, shortened: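 Read-out: fluorescence of 6-FAM-labelled reporter cDNA fragments resolved by capillary electrophoresis. Transiently transfected HepG2 cells were dosed for 24 h; activity fitted in both directions relative to DMSO controls.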

[19] = ATG_GATA_CIS: Attagene CIS-FACTORIAL HepG2 Assay for human GATA Binding Protein (AID 2282944); details: HepG2 GATA cis-element reporter, Attagene multiplex mRNA; actives raise or lower the signal
Procedure, shortened: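 Cells: HepG2, transiently transfected with cis-regulated reporter transcription units. Exposure: 24 h. Detection: RT-PCR plus capillary electrophoresis of FAM-labeled fragments. Analysis: bidirectional, DMSO as baseline.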

Measured: AC50

O=C(O)C(F)(F)C(F)(F)C(F)(F)C(F)(F)C(F)(F)C(F)(F)C(F)F
active: [15] 64 µM
inactive: [1] | [2] | [3] | [4] | [5] | [6] | [7] | [8] | [9] | [10] | [11] | [12] | [13] | [14] | [16] | [17] | [18] | [19]

O=C(Cl)c1ccc(Cl)cc1Cl
inactive: [1] | [2] | [3] | [4] | [5] | [6] | [7] | [8] | [9] | [10] | [11] | [12] | [13] | [14] | [16] | [17] | [18] | [19]

Nc1c(Br)cc([N+](=O)[O-])cc1Br
inactive: [1] | [2] | [3] | [4] | [5] | [6] | [7] | [8] | [9] | [10] | [12] | [13] | [14] | [15] | [16] | [17] | [18] | [19]

O=C1c2c(O)ccc(Nc3ccc(CCO)cc3)c2C(=O)c2c([N+](=O)[O-])ccc(O)c21
inactive: [1] | [2] | [3] | [7] | [8] | [9] | [10] | [12] | [13] | [14] | [16] | [18] | [19]
active: [4] 12 µM | [5] 0.896 µM | [6] 17.7 µM

CC(O)C#CC(C)O (stereo unspecified)
inactive: [1] | [2] | [7] | [9] | [10] | [12] | [14] | [15] | [16]
active: [3] 179 µM | [4] 176 µM | [5] 72.8 µM | [6] 24.7 µM | [8] 182 µM | [11] 185 µM | [13] 82.9 µM | [17] 131 µM | [18] 63 µM | [19] 69.2 µM

C[Si](C)O[Si](C)C
inactive: [1] | [2] | [3] | [4] | [5] | [6] | [7] | [8] | [9] | [10] | [11] | [12] | [13] | [14] | [15] | [16] | [17] | [18] | [19]

NC(=O)C(F)(F)C(F)(F)C(F)(F)C(F)(F)C(F)(F)C(F)(F)C(F)(F)F
inactive: [1] | [2] | [3] | [4] | [6] | [7] | [8] | [9] | [10] | [11] | [12] | [13] | [14] | [16] | [17] | [18] | [19]
active: [15] 16 µM

C#CC(O)CCC (stereo unspecified)
inactive: [1] | [2] | [3] | [4] | [5] | [6] | [7] | [8] | [9] | [10] | [11] | [12] | [13] | [14] | [15] | [16] | [17] | [18] | [19]
